Results on 38 compounds are retold here after the supplement of paper PMC6331611.

± gives the standard deviation of the averaged measurements. In all, about 1,600 compounds were measured (“normalized growth (OD600, IQM-normalized) in LPM”: median about 1, lowest 2% from about 0.014 on). Only a selection was taken, and the lowest values are over-represented in it overall.

For the experiment, the system named is Salmonella enterica serovar Typhimurium SL1344. The experiment can be described thus: normalized growth (OD600, IQM-normalized) in LPM (fraction of plate interquartile mean); higher = more bacterial growth (less inhibition). Particulars: LPM pH 5.8; 10 µM; 16 h.
Compound `CC(C)(S)[C@@H](N)C(=O)O` gave a normalized growth of 1.083 ± 0.0063. The result for `CC[C@H](c1ccc(O)cc1)[C@@H](CC)c1ccc(O)cc1` reads 1.13 ± 0.018; that for `CC1(C)O[C@@H]2C[C@H]3[C@@H]4C[C@H](F)C5=CC(=O)C=C[C@]5(C)[C@H]4[C@@H](O)C[C@]3(C)[C@]2(C(=O)CO)O1`, 0.921 ± 0.042. For the compound `CCC/C=C\C=C/C(=O)N[C@@H](CC(N)=O)C(=O)NC(CC(N)=O)C(=O)N[C@@H](C(=O)N[C@H](CCCN)C(=O)N[C@@H](C(=O)N[C@@H](C(=O)N[C@@H](C(=O)N[C@H](C(=O)N[C@@H](Cc1ccccc1)C(=O)N[C@H](CCCN)C(=O)NC(C(=O)N[C@H](C(=O)NC(C(=O)NCC(=O)N[C@@H](CC(C)C)C(=O)N[C@H](C)C(=O)NC(C(=O)O)C1CCC(O)C(Cl)C1)C1CCC(O)CC1)[C@H](C)O)C1CCC(O)CC1)[C@H](C)O)C1CCC(O)CC1)C1CCC(O)CC1)[C@H](C)O)C1CCC(O)CC1` (stereo partly drawn) [RAMOPLANIN [A2 shown; 2mM]], the normalized growth was determined as 1.31 ± 0.07. The result for `O=C(Nc1ccccc1)OCC(CN1CCCCC1)OC(=O)Nc1ccccc1` (stereo not drawn) reads 0.903 ± 0.047; that for `CCC(=O)OCC(=O)[C@@]1(OC(=O)CC)[C@@H](C)C[C@H]2[C@@H]3CCC4=CC(=O)C=C[C@]4(C)[C@@]3(F)[C@@H](O)C[C@@]21C`, 1.06 ± 0.047; that for `CN1CCCC(n2nc(Cc3ccc(Cl)cc3)c3ccccc3c2=O)CC1` (stereo not drawn), 1.04 ± 0.039. `N[C@@H](Cc1cc(I)c(Oc2cc(I)c(O)c(I)c2)c(I)c1)C(=O)O` returned a normalized growth of 1.03 ± 0.039. `C=C1c2cccc(O)c2C(=O)C2=C(O)[C@]3(O)C(=O)C(C(N)=O)=C(O)[C@@H](N(C)C)[C@@H]3[C@@H](O)[C@H]12`: the normalized growth is 0.0154 ± 0.00028.

For the compound `CCN(CC)CCOc1ccc(C(=C(Cl)c2ccccc2)c2ccccc2)cc1`, the normalized growth turned out to be 1.07 ± 0.023. Regarding `CN1CCCN=C1COC(=O)C(O)(c1ccccc1)C1CCCCC1` (stereo not drawn), the normalized growth was found to be 1.23 ± 0.026. The result for `CCC(=O)OCC(=O)[C@@]1(OC(=O)CC)[C@H](C)CC2C3C([C@@H](O)C[C@@]21C)[C@@]1(C)C=CC(=O)C=C1C[C@H]3Cl` (stereo partly drawn) reads 1.03 ± 0.019; that for `OCCN1C[C@H](O)[C@@H](O)[C@H](O)[C@H]1CO`, 0.993 ± 0.016; that for `Nc1cc(C(Cl)=C(Cl)Cl)c(S(N)(=O)=O)cc1S(N)(=O)=O`, 1.01 ± 0.036. The same measure for `CC(=O)Oc1cc2c(s1)CCN(C(C(=O)C1CC1)c1ccccc1F)C2` (stereo not drawn): 1.08 ± 0.1; for `CCOC(=O)c1ccc(O)cc1`: 1.02 ± 0.045; for `C[C@H]1COc2c(N3CCN(C)CC3)c(F)cc3c(=O)c(C(=O)O)cn1c23`: 0.00833 ± 0.00037. The same measure for `C[C@H]1c2cccc(O)c2C(=O)C2=C(O)[C@]3(O)C(=O)C(C(N)=O)=C(O)[C@@H](N(C)C)[C@@H]3[C@@H](O)[C@@H]21`: 0.0125 ± 0.00056.

Compound `CC1(C)S[C@@H]2[C@H](N3C(=O)[C@@H](c4ccccc4)NC3(C)C)C(=O)N2[C@H]1C(=O)O` had a normalized growth of 0.976 ± 0.053. The result for `CC(=O)NC(Cc1ccccc1)C(=O)O` (stereo not drawn) reads 0.957 ± 0.064. The result for `CCn1cc(C(=O)O)c(=O)c2cc(F)c(N3CCNCC3)cc21` reads 0.0247 ± 0.0053; that for `Oc1c(I)cc(I)c2cccnc12`, 0.58 ± 0.02; that for `NC(=O)C1(N2CCCCC2)CCN(CCCC(=O)c2ccc(F)cc2)CC1`, 1.02 ± 0.051.

In turn, `CC(=O)OCC(=O)[C@@]1(O)[C@@H](C)C[C@H]2[C@@H]3CCC4=CC(=O)C=C[C@]4(C)[C@@]3(F)[C@@H](O)C[C@@]21C` yielded a normalized growth of 1.01 ± 0.033. The same measure for `CC1=CC(=O)c2ccccc2C1=O`: 0.984 ± 0.017; for `Cc1cc(C2CCCCC2)n(O)c(=O)c1`: 0.183 ± 0.014; for `CO[C@H]1C[C@H](O[C@H]2[C@H](C)O[C@@H](O[C@@H]3/C(C)=C/C[C@@H]4C[C@@H](C[C@]5(C=C[C@H](C)[C@@H](C6CCCCC6)O5)O4)OC(=O)[C@@H]4C=C(C)[C@@H](O)[C@H]5OC/C(=C\C=C\[C@@H]3C)[C@]54O)C[C@@H]2OC)O[C@@H](C)[C@@H]1O`: 0.776 ± 0.03. The result for `CCN(CC)CCc1nc(-c2ccccc2)no1` reads 0.956 ± 0.062. The result for `CCCCCCCCCC(=O)N[C@@H](Cc1c[nH]c2ccccc12)C(=O)N[C@@H](CC(N)=O)C(=O)N[C@@H](CC(=O)O)C(=O)N[C@@H]1C(=O)NCC(=O)N[C@@H](CCCN)C(=O)N[C@@H](CC(=O)O)C(=O)N[C@H](C)C(=O)N[C@@H](CC(=O)O)C(=O)NCC(=O)N[C@H](CO)C(=O)N[C@@H]([C@H](C)CC(=O)O)C(=O)N[C@@H](CC(=O)c2ccccc2N)C(=O)O[C@@H]1C` [DAPTOMYCIN (5 millimolar/DMSO)] reads 1.02 ± 0.057. In the case of `O=[N+]([O-])c1ccc(O)c2ncccc12`, the normalized growth was found to be 0.00762 ± 0.00015. The same measure for `O=C(O)P(=O)(O)O`: 0.953 ± 0.027; for `Cc1cc(C)cc(OCC2CNC(=O)O2)c1` (stereo not drawn): 1.02 ± 0.03. For `CC(C)C[C@@H]1NC(=O)[C@H](CCCN)NC(=O)[C@H](C(C)C)NC(=O)[C@H](Cc2ccc(O)cc2)N[C@@H](CCC(=O)O)C(=O)N[C@@H](CC(N)=O)C(=O)[C@@H](Cc2ccccc2)NC(=O)[C@H](Cc2ccccc2)NC(=O)[C@@H]2CCCN2C(=O)[C@@H](Cc2ccccc2)NC1=O`, the normalized growth stood at 0.992 ± 0.1. Compound `C[C@]12CCC(=O)C=C1[C@@H]1C[C@@H]1[C@H]1[C@@H]3[C@@H]4C[C@@H]4[C@@]4(CCC(=O)O4)[C@@]3(C)CC[C@@H]12` gave a normalized growth of 1.07 ± 0.069. The result for `CN1CCN(c2c(F)cc3c(=O)c(C(=O)O)cn4c3c2SCC4)CC1` reads 0.02519 ± 0.00023; that for `CC(NCCC(c1ccccc1)c1ccccc1)c1ccccc1` (stereo not drawn), 0.976 ± 0.038; that for `Cc1cc(NS(=O)(=O)c2ccc(N)cc2)no1`, 1.01 ± 0.022. The same measure for `CC(O)(CC(=O)O)CC(=O)O`: 0.921 ± 0.018.
